Source: PubChem BioAssay (NCI)
About 79,000 compounds went through this panel and 15% of them were active in at least one assay; those are over-represented in the sample as a whole. The source made the active and inactive calls. Cut-off read from the data, not from the text of the source: active = growth inhibition above about 70%; inactive = the rest.

Experiments:
[1] = NCI Yeast Anticancer Drug Screen. Data for the mlh1 strain (AID 171);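 note: 0% = growth of vehicle-treated control cultures of the same strain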; settings: S. cerevisiae mlh1 strain growth inhibition, stronger effect = higher value
Outline: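 Compounds are applied to a genetically altered yeast strain, and its growth is compared with that of vehicle-treated cultures to give percent inhibition.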

[2] = NCI Yeast Anticancer Drug Screen. Data for the sgs1 strain (AID 173);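 note: 0% = growth of vehicle-only control cultures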; settings: S. cerevisiae sgs1 mutant, stronger effect = higher value
Outline: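 Compounds applied to genetically altered yeast; growth compared with vehicle-treated cultures to give % inhibition.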

[3] = NCI Yeast Anticancer Drug Screen. Data for the mlh1 rad18 strain (AID 175); settings: S. cerevisiae mlh1 rad18 strain growth inhibition, stronger effect = higher value
Outline: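 Cells of a genetically altered yeast strain, deficient in DNA damage repair, were treated with compound. Their growth was then compared with that of vehicle-treated cultures to give inhibition.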

[4] = NCI Yeast Anticancer Drug Screen. Data for the rad18 strain (AID 177); settings: S. cerevisiae rad18 mutant growth inhibition, stronger effect = higher value
Outline: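 Compounds are applied to a repair-deficient yeast strain, and growth is compared with that of vehicle-treated cultures to give percent inhibition.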

[5] = NCI Yeast Anticancer Drug Screen. Data for the rad52 strain (AID 147);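 note: 0% = growth of vehicle-treated control cultures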; settings: S. cerevisiae rad52 mutant growth inhibition, stronger effect = higher value
Outline: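 DNA repair-defective yeast; compound exposure; growth scored against vehicle controls.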

[6] = NCI Yeast Anticancer Drug Screen. Data for the wt1 strain (AID 149);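 note: 0% = growth of vehicle-treated wt1 cultures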; settings: S. cerevisiae wt1 strain (SPY 50644) growth inhibition, stronger effect = higher value
Outline: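 wt1 strain grown with compound or vehicle; inhibition taken from the growth difference.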

[7] = NCI Yeast Anticancer Drug Screen. Data for the rad50EPP+ strain (AID 151);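 note: 0% = growth of vehicle-treated control cultures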; settings: S. cerevisiae rad50 mutant strain, stronger effect = higher value
Outline: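 rad50EPP+ yeast treated with test compounds. Readout: growth vs vehicle control.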

[8] = NCI Yeast Anticancer Drug Screen. Data for the rad50 strain (AID 155);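 note: 0% = growth of vehicle-only cultures of the same strain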; settings: S. cerevisiae rad50 strain growth inhibition, stronger effect = higher value
Outline: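 DNA repair mutant yeast, compound exposure, growth read-out; inhibition is taken relative to vehicle.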

[9] = NCI Yeast Anticancer Drug Screen. Data for the mec2-1 strain (AID 157); settings: S. cerevisiae mec2-1 strain, stronger effect = higher value
Outline: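 Growth inhibition is read against vehicle-treated controls after compound exposure of the mec2-1 yeast strain, which is defective in DNA damage repair or cell cycle control.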

[10] = NCI Yeast Anticancer Drug Screen. Data for the rad14 strain (AID 159);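 note: 0% = growth of vehicle-treated control cultures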; settings: S. cerevisiae rad14 strain growth inhibition, stronger effect = higher value
Outline: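 DNA repair-defective yeast, compound-exposed; % growth inhibition derived by comparison with vehicle-treated controls.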

[11] = NCI Yeast Anticancer Drug Screen. Data for the sgs1 mgt1 strain (AID 161);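 note: 0% = growth of cultures given vehicle only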; settings: S. cerevisiae sgs1 mgt1 strain, stronger effect = higher value
Outline: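 Yeast cells carrying a defined DNA-repair defect were exposed to test compounds. Growth inhibition was measured relative to vehicle-treated controls.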

[12] = NCI Yeast Anticancer Drug Screen. Data for the CLN2oe strain (AID 163);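 note: 0% = growth of vehicle-only control cultures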; settings: S. cerevisiae CLN2oe strain, stronger effect = higher value
Outline: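 Compound-treated yeast; growth vs vehicle ctrl = % inhibition. Genetically altered strain (cell-cycle control).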

[13] = NCI Yeast Anticancer Drug Screen. Data for the cln2 rad14 strain (AID 165);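 note: 0% = growth equal to vehicle treated cultures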; settings: S. cerevisiae cln2 rad14 strain, stronger effect = higher value
Outline: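 Growth inhibition, relative to vehicle-treated controls, is the read-out. The test organism is a yeast strain with defined genetic alterations, cln2 rad14.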

[14] = NCI Yeast Anticancer Drug Screen. Data for the bub3 strain (AID 167); settings: S. cerevisiae bub3 mutant strain, stronger effect = higher value
Outline: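 In this screen, a yeast mutant lacking normal mitotic checkpoint function is challenged with compound. Relative growth versus vehicle gives the inhibition value.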

[15] = NCI Yeast Anticancer Drug Screen. Data for the wt2 strain (AID 169);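 note: 0% = growth of vehicle-treated yeast cultures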; settings: S. cerevisiae wt2 strain growth inhibition, stronger effect = higher value
Outline: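 Compound exposure of yeast; growth compared with vehicle controls; inhibition reported.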

[16] = at 5.0 µM (retest, dose inferred, filed as 0.5)
[17] = at 50.0 µM (retest, dose inferred, filed as 5.0)

Measured: growth inhibition

OCCNCCOc1ccc(/C(=C(/Cl)c2ccccc2)c2ccccc2)cc1
active: [1]; at 33.0 µM 98% | [1]; at 100.0 µM 98% | [2]; at 33.0 µM 98% | [2]; at 100.0 µM 98% | [3]; [17] 99% | [3]; at 50.0 µM 90% | [4]; at 33.0 µM 98% | [4]; at 100.0 µM 98%
inactive: [1]; at 1.2 µM 7% | [1]; at 3.7 µM 12% | [1]; at 11.0 µM 67% | [2]; at 1.2 µM -15% | [2]; at 3.7 µM -23% | [2]; at 11.0 µM 32% | [3]; [16] 43% | [4]; at 1.2 µM -8% | [4]; at 3.7 µM -6% | [4]; at 11.0 µM 24%

CCCCCCCCCCCCCCCCCCNC(=S)/N=C\C1=C(O)c2ccccc2C1=O
active: [8]; [17] 86% | [11]; at 50.0 µM 71% | [14]; [17] 84%
inactive: [5]; at 1.2 µM 17% | [5]; at 3.7 µM 4% | [5]; at 11.0 µM 12% | [5]; at 33.0 µM 17% | [5]; at 100.0 µM 19% | [6]; at 1.2 µM -44% | [6]; at 3.7 µM -2% | [6]; at 11.0 µM -5% | [6]; at 33.0 µM -5% | [6]; at 100.0 µM -3% | [7]; at 1.2 µM -6% | [7]; at 3.7 µM 7% | [7]; at 11.0 µM 26% | [7]; at 33.0 µM 42% | [7]; at 100.0 µM 60% | [8]; at 1.2 µM -1% | [8]; at 3.7 µM 0% | [8]; [16] 5% | [8]; at 11.0 µM 0% | [8]; at 33.0 µM 4% | [8]; at 50.0 µM 60% | [8]; at 100.0 µM 9% | [9]; at 1.2 µM -3% | [9]; at 3.7 µM -1% | [9]; [16] -16% | [9]; at 11.0 µM -5% | [9]; at 33.0 µM 2% | [9]; [17] 37% | [9]; at 50.0 µM 36.7% | [9]; at 100.0 µM 2% | [10]; at 1.2 µM 0% | [10]; at 3.7 µM 3% | [10]; at 11.0 µM 7% | [10]; at 33.0 µM 10% | [10]; at 100.0 µM 11% | [11]; [16] -13% | [11]; [17] 18% | [12]; at 1.2 µM -10% | [12]; at 3.7 µM -7% | [12]; at 11.0 µM -5% | [12]; at 33.0 µM -13% | [12]; at 100.0 µM -4% | [13]; [16] 33% | [13]; [17] -10% | [13]; at 50.0 µM 25.7% | [14]; at 1.2 µM -5% | [14]; at 3.7 µM -9% | [14]; [16] -2% | [14]; at 11.0 µM -4% | [14]; at 33.0 µM -3% | [14]; at 50.0 µM 69.7% | [14]; at 100.0 µM 52% | [15]; at 1.2 µM -2% | [15]; at 3.7 µM -2% | [15]; at 11.0 µM 1% | [15]; at 33.0 µM 13% | [15]; at 100.0 µM 36% | [1]; at 1.2 µM -1% | [1]; at 3.7 µM -1% | [1]; at 11.0 µM -3% | [1]; at 33.0 µM -2% | [1]; at 100.0 µM -1% | [2]; at 1.2 µM 0% | [2]; at 3.7 µM 6% | [2]; at 11.0 µM 13% | [2]; at 33.0 µM 15% | [2]; at 100.0 µM 30% | [3]; [16] -13% | [3]; [17] 63% | [3]; at 50.0 µM 53%

CC(C)(O)c1ccccc1C(c1ccccc1)c1ccccc1
inactive: [5]; at 1.2 µM 0% | [5]; at 3.7 µM -3% | [5]; at 11.0 µM 9% | [5]; at 33.0 µM 3% | [5]; at 100.0 µM 8% | [6]; at 1.2 µM 0% | [6]; at 3.7 µM -1% | [6]; at 11.0 µM 5% | [6]; at 33.0 µM -3% | [6]; at 100.0 µM 4% | [7]; at 1.2 µM -5% | [7]; at 3.7 µM -4% | [7]; at 11.0 µM 5% | [7]; at 33.0 µM -1% | [7]; at 100.0 µM 4% | [8]; at 1.2 µM -2% | [8]; at 3.7 µM 3% | [8]; [16] 53% | [8]; at 11.0 µM 4% | [8]; at 33.0 µM 6% | [8]; at 50.0 µM 18.6% | [8]; at 100.0 µM 7% | [9]; at 1.2 µM -2% | [9]; at 3.7 µM 0% | [9]; [16] -5% | [9]; at 11.0 µM -2% | [9]; at 33.0 µM 1% | [9]; [17] 42% | [9]; at 50.0 µM 9.35% | [9]; at 100.0 µM 5% | [10]; at 1.2 µM 0% | [10]; at 3.7 µM 0% | [10]; at 11.0 µM 0% | [10]; at 33.0 µM 3% | [10]; at 100.0 µM 10% | [11]; [16] 25% | [11]; at 50.0 µM 17% | [12]; at 1.2 µM 1% | [12]; at 3.7 µM -1% | [12]; at 11.0 µM 3% | [12]; at 33.0 µM 9% | [12]; at 100.0 µM 17% | [13]; [16] 17% | [13]; at 50.0 µM -1% | [14]; at 1.2 µM -2% | [14]; at 3.7 µM -2% | [14]; [16] 29% | [14]; at 11.0 µM -4% | [14]; at 33.0 µM -2% | [14]; at 50.0 µM 7.9% | [14]; at 100.0 µM 4% | [15]; at 1.2 µM -9% | [15]; at 3.7 µM -10% | [15]; at 11.0 µM -12% | [15]; at 33.0 µM -10% | [15]; at 100.0 µM -17% | [1]; at 1.2 µM -3% | [1]; at 3.7 µM -3% | [1]; at 11.0 µM -2% | [1]; at 33.0 µM 0% | [1]; at 100.0 µM 9% | [2]; at 1.2 µM -6% | [2]; at 3.7 µM 20% | [2]; at 11.0 µM -14% | [2]; at 33.0 µM -5% | [2]; at 100.0 µM 1% | [3]; [16] 59% | [3]; at 50.0 µM 10.9% | [4]; at 1.2 µM -2% | [4]; at 3.7 µM 1% | [4]; at 11.0 µM 1% | [4]; at 33.0 µM 3% | [4]; at 100.0 µM 15%
active: [8]; [17] 85% | [11]; [17] 88% | [13]; [17] 80% | [14]; [17] 86% | [3]; [17] 92%
